# Compounds without any hit were thinned out: in the full panel of roughly 83,000, 20% have a hit.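 Assay: single dose, 48 h. Readout: percent growth (0 = no net growth; negative = cell death). Active: <10.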 Unmarked numbers belong to inactive results. The source made the active and inactive calls.
# Tested on: HL-60(TB) leukemia
# Assay: NCI-60 one-dose screen, 48 h (100 = growth as untreated, 0 = no growth, -100 = all killed)
# Conditions: 10 µM unless noted
row,SMILES,growth
1,COc1ccc(C(=O)c2cc(C)c(OC)c(C)c2)c(OC)c1N(C(=O)CCl)C(=O)CCl,-42.3% (active)
2,O=[N+]([O-])C1CC2C=CC1C2 (stereo not given),97.6%
3,CCN1C(=O)N(CC)C2Nn3c(s/c(=C4\C(=O)N(CCC(C)C)c5ccccc54)c3=O)=NC21 (stereo not given),83.1%
4,Cc1ccc(S(=O)(=O)Oc2ccc3sc4cccc(NCCN(C)C)c4c(=O)c3c2)cc1,-64% (active)
5,O=C(NCC(c1ccsc1)N1CCCCCC1)c1ccc(C(F)(F)F)cc1 (stereo not given),97.5%
6,Cc1nc(Nc2ccc(S(=O)(=O)Nc3cc(C)on3)cc2)c2ccccc2n1,101%
7,CCCC[P+](c1ccccc1)(c1ccccc1)c1ccccc1,16.3%
8,COc1ccc(OC)c(/C=C2\Oc3cc(O)ccc3C2=O)c1,95.7%
9,CC(C)c1[nH]nc2c(NCc3ccc(-c4ccccn4)cc3)nc(SCCN)nc12,-24.4% (active)
10,O=C(Nc1c(Cl)cc(Cl)cc1Cl)ON=C1CCCCC1,101%
11,CC1=NOCC(=O)N1,104%
12,CC(C)(C)CC(C)(C)Nc1c(-c2ccncc2)nc2cnccn12,102%
13,Cn1cc(-c2ccc3ncc(-c4ccc(CC(=O)Nc5cc(C(C)(C)C)nn5C)cc4)cc3c2)cn1,-36.7% [30 µM] (active)
14,O=c1[nH]c(=O)n(C2C[C@H](O)[C@@H](CO)O2)cc1C(F)(F)F (stereo not given in full),85.8%
15,C[n+]1c2ccccc2c(Nc2ccc(N3CCCCC3)cc2)c2[nH]c3ccccc3c21,-55.6% (active)
16,CC(=O)c1cc2c(N)c(C(=O)Nc3cccc4ccncc34)sc2nc1C,86.2%
17,COc1cc(C2C=C(c3ccc(C)cc3)Nc3nc(SC)[nH]c(=O)c32)ccc1Oc1ccnc2cc(Cl)ccc12 (stereo not given),104%
18,CCCCOc1ccc(/C=C2/SC(N3CCCC3)=NC2=O)cc1,98%
19,Nc1ccc(-c2cc3c(NCc4ccccc4)ncnc3s2)cc1,85.5%
20,CC1Cc2ccccc2N1NC(=O)c1ccc(Cl)c(S(N)(=O)=O)c1 (stereo not given),92.3%
21,COc1ccc(-n2cc(-c3ccc(Cl)c(Cl)c3)[nH]c2=O)cc1OC,179%
22,OCCNc1nc(Nc2ccc(C3=NN(c4cc(Cl)cc(Cl)c4)C(c4ccc(C(F)(F)F)cc4)C3)cc2)nc(N2CCOCC2)n1 (stereo not given),101%
23,CCCCC1=c2c([nH]c3ccc(OC)cc23)=NC2C=CC=NC12 (stereo not given),80.5%
24,O=C1CC(C(F)(F)F)Cc2nc3ccc(Br)cc3cc21 (stereo not given),89.8%
25,O=C1NC(=O)[C@@H](c2cn3c4c(cccc24)CCC3)[C@@H]1c1c[nH]c2ccccc12,-21% (active)
